D1 agonist: human D1 receptor agonism; HEK293 T-REx D1 cells, calcium flux, agonist mode; activation, % at 2 µM; actives 1% (n = 360,000); AID 504660
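Inducible HEK293 T-REx D1 cells, force-coupled to calcium signalling, were plated at 4000 cells/well with tetracycline and held overnight at 30 C. After no-wash calcium dye loading, compound-evoked calcium rise over 180 s flagged agonists.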
TRHR PAM: TRH receptor (human) allosteric enhancement. AID 493056. enhancement, % at 2 µM. TRHR cells, fluo-8 calcium fluorescence, EC20 TRH enhancement. actives 0.66% (n = 360,000). P34981; in the data active = enhancement above about 30%
Target sequence (P34981 whole entry, looked up): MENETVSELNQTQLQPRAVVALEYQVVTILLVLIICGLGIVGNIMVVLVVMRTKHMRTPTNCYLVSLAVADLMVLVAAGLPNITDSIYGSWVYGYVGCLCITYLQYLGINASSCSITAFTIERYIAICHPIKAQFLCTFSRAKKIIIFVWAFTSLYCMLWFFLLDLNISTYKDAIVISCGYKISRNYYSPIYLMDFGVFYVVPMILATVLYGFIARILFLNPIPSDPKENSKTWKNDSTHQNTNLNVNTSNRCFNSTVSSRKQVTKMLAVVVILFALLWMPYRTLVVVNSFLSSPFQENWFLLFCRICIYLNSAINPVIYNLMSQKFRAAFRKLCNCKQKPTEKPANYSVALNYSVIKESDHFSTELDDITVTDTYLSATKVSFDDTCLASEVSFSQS
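Enhancer read-out: after compound pinning and an initial kinetic agonist-mode read, an EC20 of TRH (10 nM final) was injected and fluo-8 calcium signal (Ex 480/Em 530) followed at 1 s/cycle for 100 cycles in TRHR-expressing cells.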
D1 PAM: enhances dopamine response at the human D1 receptor. P21728. HEK293 TREx D1 cells, calcium flux, dopamine EC20 potentiation. potentiation, % at 10 µM. actives 0.036% (n = 360,000); in the data active = potentiation above about 30%
TRHR agonist: agonists of human TRH receptor | P34981 | TRHR cells, calcium flux fluo-8, FDSS agonist mode | activation, % at 2 µM | actives 0.18% (n = 360,000)
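Steps: seed TRHR cells overnight; add fluo-8 no-wash Ca dye, RT 30 min–1.5 h; record 10 s baseline; pin-transfer compounds; monitor fluorescence 1 cycle/s for the agonist window. Calcium increases flag candidate agonists.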
D1 antag: antagonists of human D1 dopamine receptor | P21728 | HEK293 TREx D1 cells, calcium flux, dopamine EC80; active compounds read low | activity change, negative = inhibition, % at 10 µM | actives 3.2% (n = 360,000); in the data active = activity change below about -30%
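Cells carrying a force-coupled, tetracycline-inducible human D1 receptor report calcium flux. Each well gets a 10 s baseline, compound with 180 s monitoring, then an EC80 dopamine stimulus with a second 180 s kinetic read.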
A number is an active result; 0 = inactive; - = no result given; ! = not active in a repeat. Most compounds without a hit are left out; they make up all but 4.7% or so of the library. Cut-off read from the data, not from the text of the source, unless noted: active = activation above about 30%; inactive = the rest.

SMILES	D1 agonist	TRHR PAM	D1 PAM	TRHR agonist	D1 antag
COc1ccc(S(=O)(=O)NCc2cccnc2)cc1Br	0	0	0	0	-32.0
Cc1cc(C)cc(C(=O)NC(CC(N)=O)c2ccc(NCC3CC3)c([N+](=O)[O-])c2)c1 (stereo not given)	0	0	0	0	0
O=C1CCc2cc(OCCCCc3nnnn3C3CCCCC3)ccc2N1	0	0	0	0	-42!
O=C(Cc1ccc(Br)cc1)N1CCOCC1	0	0	0	0	0
CC1=C(C(=O)N2CCN(c3cccc(C)c3C)CC2)C2(CCCCC2)OC1=O	0	0	0	0	0
CCN1CCN(C(=O)c2ccc(CSc3ccc(C)cc3)cc2)CC1	183	0	0	0	0
O=C(COC(=O)c1cc(S(=O)(=O)N2CCOCC2)ccc1F)Nc1ccc(Cl)cn1	0	0	0	0	0
Clc1ccc2oc(-c3cccnc3)nc2c1	0	0	0	0	-37
CCCNc1c(NS(=O)(=O)c2cccs2)c(=O)oc2ccccc12	0	0	0	0	0
CCOC(=O)N1CCC(N2CCN(S(=O)(=O)c3ccc(OC)cc3)CC2)CC1	0	0	0	0	-36
CC(OC(=O)c1oc2ccccc2c1COc1ccccc1)C(N)=O (stereo not given)	0	0	0	0	0
O=C(COC(=O)c1cc(S(=O)(=O)NCc2ccccc2)ccc1O)NCc1ccccc1	0	0	0	0	0
CCc1ccc2occ(CC(=O)Nc3nnc(SC)s3)c2c1	0	0	0	0	0
CCc1nnc(NC(=O)CSc2nccn2Cc2ccccc2)s1	0	0	0	0	0
CCCCN(CC)CCCNC(=O)c1nn(-c2ccc(OC)cc2)c(=O)c2c1c1ccccc1n2C	0	0	0	0	0
COc1ccc(C)cc1Nc1nc(N)c2ccccc2n1	0	0	0	0	-36.3
O=C(c1cc2cc(F)ccc2[nH]1)N1CCCC(Nc2ccc(F)cc2)C1 (stereo not given)	0	0	0	0	-35
COc1ccc(S(=O)(=O)N2CCC(Oc3cccc(C(F)(F)F)c3)CC2)cc1OC	0	0	0	0	-36
Cc1ccc(C2CCN(C(=O)Nc3ccc(Cl)c(Cl)c3)C2)cc1 (stereo not given)	0	0	0	0	-45
Cc1ccc(C(=O)Nc2nnc(S(=O)(=O)N(C)Cc3ccc(F)cc3)s2)cc1	0	0	0	0	0
COC(=O)c1ccc(N2CCN(CCNC(=O)Nc3ccc(OC)cc3)CC2)cc1	0	0	0	0	0
C=CCSc1nnc(CC(OC)OC)n1-c1ccccc1	0	0	0	0	-37
CCc1ccccc1NC(=O)Cn1c(=O)n(Cc2ccccc2)c(=O)c2c(C)c(C(=O)N(C)C)sc21	0	0	0	0	0
CCOc1ccccc1C(=O)NCc1ccc2c(c1)CCN2C(=O)c1ccccc1	0	0	0	0	-38
COc1ccc(C(=O)N2CC3(C)CC2CC(C)(C)C3)cc1 (stereo not given)	0	0	0	0	-32
SMILES	D1 agonist	TRHR PAM	D1 PAM	TRHR agonist	D1 antag
CN1CCN(C(CNC(=O)C(=O)Nc2ccccc2C#N)c2ccc3c(c2)OCO3)CC1 (stereo not given)	0	0	0	0	0
O=C(COc1ccccc1Cl)NC(=S)Nc1ccc(CN2CCOCC2)cc1	0	0	0	0	0
Cc1ccccc1C(=O)Nc1ccc(OCc2cc(=O)n3ccccc3n2)cc1	0	0	0	0	0
CSCCC(C)N1CCC(Oc2ccc(C(=O)N3CCCC3)cc2)CC1 (stereo not given)	0	0	0	0	0
O=S(=O)(Nc1cc(Cl)ccc1-n1cncn1)c1cc(Br)ccc1Br	0	0	0	0	-33.3
CN(C)Cc1cc(CCNC(=O)c2ccc(Cl)cc2)ccc1O	0	0	0	0	-37
CC(C)N(C(=O)NC(=O)Nc1ccc(S(=O)(=O)N2CCCC2)cc1)S(C)(=O)=O	0	0	0	0	0
COc1nsnc1N1CCOCC1	0	0	0	0	0
O=C(Nc1nnc(-c2cccs2)o1)c1cccc(Oc2ccccc2)c1	85	0	0	0	0
Cn1c(=O)oc2cc(S(=O)(=O)Nc3ccc(O)cc3)ccc21	0	0	0	0	-31!
CN1CCN(c2ccc(NC(=O)c3ccc(Cl)cc3Cl)cc2)CC1	0	0	0	0	-44
COc1ccccc1-c1ccc(/C=C2/C=C(C)OC2=O)o1	0	0	0	0	0
CC(=O)NS(=O)(=O)c1cccnc1Nc1cccc(Cl)c1C	0	0	0	0	-33.5
COc1ccc(NC(=O)NNC(=O)COc2ccc3cc(Br)ccc3c2)c(OC)c1	0	0	0	0	-32.5
COc1ccc(CCC(C)NCc2ccc(Cl)c(Cl)c2)cc1 (stereo not given)	32	0	0	0	0
Cc1ccc(/C=N/NC(=O)Cc2ccc(O)cc2)s1	0	0	0	0	-32.7
COc1ccc(CN2C(=O)N(c3ccc(C)cc3)C(=O)C2CC(=O)Nc2ccccc2)cc1OC (stereo not given)	0	0	0	0	0
COc1ccc2c(c1)c1c(c(=O)n(-c3cccc(C)c3)c(=O)n1Cc1cccc(Cl)c1)n2C	0	0	0	0	0
COc1ccccc1Oc1coc2c(CN3CCOCC3)c(O)ccc2c1=O	0	37	0	0	0
COc1ccc(OCC(=O)NCCNC(=O)c2cccnc2)cc1	0	0	-	0	-32
Cc1cc(N2CCN(C)CC2)nc2ccc(NC(=O)Nc3ccccc3Br)cc12	0	0	0	0	0
COc1cccc(N=Cc2c[nH][nH]c2=O)c1	0	0	0	0	-30.7
CCc1ccc(C(=O)NNc2ccc(F)cc2F)cc1	0	0	0	0	-51
COc1ccccc1-c1c(C)nn2c(N3CCN(c4cccc(Cl)c4)CC3)cc(C)nc12	0	0	0	0	0
Fc1ccc(CCN2CCN=C2Nc2ccccc2)cc1	35	0	0	0	0
SMILES	D1 agonist	TRHR PAM	D1 PAM	TRHR agonist	D1 antag
COc1ccc2c(c1)CCC/C2=N/OC(=O)c1ccccc1OC	0	0	0	0	-33
CCOc1ccc(CCNC(=O)C2CCCN(c3nnc(C)c4c(C)n(-c5ccccc5)nc34)C2)cc1 (stereo not given)	0	0	0	0	0
CC(=O)c1ccc(NC(=O)c2nc(-c3ccccc3)n(-c3ccc(Cl)cc3)n2)cc1	0	0	0	0	0
CCOc1cc(CNCc2ccccc2)ccc1OCC(=O)NC1CCCCC1	34	0	0	0	0
O=C(NCCCN1CCN(c2ccc(F)cc2)CC1)c1sc2ncccc2c1-n1cccc1	0	0	0	0	-37
COc1ccc(OC)c(-n2c(=O)[nH]c3cc(C(=O)NCCc4ccc(OC)c(OC)c4)ccc3c2=O)c1	0	0	0	0	0
Cc1ccc2nc(N3C(=O)C(O)=C(C(=O)c4ccc(C)o4)C3c3ccc(O)cc3)sc2c1 (stereo not given)	0	0	0	0	0
CCC(C)c1ccc(OCC(=O)Nc2ccc(CN3CCOCC3)cc2)cc1 (stereo not given)	0	0	0	0	0
COc1ccc(OC2CCN(S(=O)(=O)c3ccc(OC)cc3)CC2)cc1	35	0	0	0	-36!
CC1=CC(c2ccccc2)n2nc(N3C(=O)c4ccccc4C3=O)nc2N1 (stereo not given)	0	0	0	0	0

From PubChem BioAssay
